Compound activity (PubChem)
Shown are actives, neighbours in structure and some others; about 11% of the full set was active somewhere.
RORg inh – qHTS for inhibitors of ROR gamma transcriptional activity; Drosophila S2 Gal4-RORgamma UAS-luciferase reporter, 20 h; AID 2551, 2010; 5.4% of 310,000 active; Potency, µM (series often up to 53.6 µM), for inactives: at the top dose activity change, negative = inhibition, hits mostly inhibitors; also: potency is read from the fitted curve at half-maximal effect; % is scaled to controls: 0 for no effect and ±100 for the full control effect; nearly all actives have a fitted effect of over 60% in size
Target sequence (P51450 whole entry, looked up, the tested form may be a part): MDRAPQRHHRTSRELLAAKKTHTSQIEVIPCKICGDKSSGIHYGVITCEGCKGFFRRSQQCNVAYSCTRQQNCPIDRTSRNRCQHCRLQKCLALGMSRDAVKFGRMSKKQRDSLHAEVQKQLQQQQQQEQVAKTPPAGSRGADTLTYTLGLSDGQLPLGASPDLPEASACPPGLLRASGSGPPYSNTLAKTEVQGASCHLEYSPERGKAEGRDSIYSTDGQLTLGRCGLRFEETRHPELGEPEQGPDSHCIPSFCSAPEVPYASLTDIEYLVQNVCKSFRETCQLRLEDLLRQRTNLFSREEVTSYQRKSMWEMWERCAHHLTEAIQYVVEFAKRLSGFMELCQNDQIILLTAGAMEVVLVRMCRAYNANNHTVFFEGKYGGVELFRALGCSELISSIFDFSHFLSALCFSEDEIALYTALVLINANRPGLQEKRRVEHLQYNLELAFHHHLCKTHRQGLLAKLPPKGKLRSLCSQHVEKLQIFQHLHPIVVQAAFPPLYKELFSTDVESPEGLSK
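Schneider cells (Drosophila), stable Gal4 DBD–ROR gamma + UAS-luc; 1 hr cmpd preincubation; Cu2+ induction 700 uM final; 20 hr ambient; luminescence.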
SW480 rerep – A quantitative high throughput screen for small molecules that induce DNA re-replication in SW480 colon adenocarcinoma cells; Potency, µM (doses to about 46.1 µM), for the others: at the top dose re-replication activation, actives largely listed as activators; 1.8% of 340,000 active; SW480 DNA re-replication, Hoechst DNA content imaging, 48 h; also: potency is read from the fitted curve at half-maximal effect; % of control where 0% means no effect; nearly all actives have a fitted effect of over 55% in size
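Quantitative HTS format with DMSO vehicle controls; 48 hr drug incubation at 37 C, then 40 min Hoechst staining and scanning imager measurement at 405 nm excitation.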
MCF10A rerep – A quantitative high throughput screen for small molecules that induce DNA re-replication in MCF 10a normal breast cells; 2.9% of 350,000 active; Potency, µM (highest dose often 46.1 µM), for inactives: at the top dose activity, positive = re-replication, actives largely listed as activators; AID 624296, 2012; MCF 10A DNA re-replication, Hoechst nuclear intensity, 48 h; also: potency is read from the fitted curve at half-maximal effect; % of control where 0% means no effect; nearly all actives have a fitted effect of over 50% in size
Gal4-VP16 FLuc – VP16 counterscreen qHTS for inhibitors of ROR gamma transcriptional activity. Drosophila S2 Gal4-VP16 UAS-luciferase, luminescence, 20 h. Potency, µM (top dose mostly 53.6 µM), without a hit: at the top dose activity, negative = inhibition, actives largely listed as inhibitors. 3.5% of 310,000 active;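 also: Gal4-VP16 expression switched on by copper sulfate through the metallothionein promoter; potency is read from the fitted curve at half-maximal effect; % is scaled to controls: 0 for no effect and ±100 for the full control effect; nearly all actives have a fitted effect of over 50% in size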
IL-1B inflam inh – qHTS for Inhibitors of Inflammasome Signaling: IL-1-beta AlphaLISA Primary Screen | THP-1 LPS/ATP IL-1B secretion, AlphaLISA, 16 h; stronger effect = lower value | activity change, % at 57.5 µM | 4.7% of 360,000 active | AID 743279, 2014; in the data active = activity change below about -50%; inconclusive = mostly about -30% to -49%; also: % is scaled to controls: 0 for no effect and ±100 for the full control effect
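Secreted IL-1B measured by AlphaLISA bead assay after 16 h compound exposure of THP-1 cells; compounds (final up to 57.5 uM) added 1 h before LPS (250 ng/mL) and ATP (1.25 mM) stimulation; lower signal means less secretion.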
Active calls of the source: *; i = inactive; ? = inconclusive; . = no result given; ! = not active in a repeat; [ ] = another dose, or the depositor's remark. Unless noted, calls follow the shape of the dose curve; as a rule, active = well fitted curve in the direction sought with a large enough effect; inconclusive = small, poorly fitted or top-dose-only effect, or another doubt; inactive = no such curve, though single readings can be large; an effect the other way counts as inactive or inconclusive.

SMILES	RORg inh	SW480 rerep	MCF10A rerep	Gal4-VP16 FLuc	IL-1B inflam inh
O=C(Nc1cc(C(F)(F)F)cc(C(F)(F)F)c1)c1cc(Cl)ccc1O	0.89µM*	.	.	1µM*	.
CCCSc1ccc2nc(NC(=O)OC)[nH]c2c1	-22%	0.82µM*	0.73µM*	-14%	56
O=C1CN=C(c2ccccc2)c2oc3ccc(Br)cc3c2N1	1%	0%	9%	-8%	12
COc1ccc(NC(=O)c2c(C)nn(Cc3ccccc3Cl)c2Cl)cc1Cl	-8%	-5%	16µM*	-13%	-13
CC12Cc3cn[nH]c3C=C1CCC1C2CCC2(C)C1CCC2(C)O (centres undefined)	.	?	176%	.	-91*
CC(C)C(=O)Nc1ccc(C(=O)NCc2cccnc2)cc1	-30%	0.52µM*	6%	1%	18
COc1cc([C@@H]2c3cc4c(cc3[C@H](O)[C@H]3COC(=O)[C@H]23)OCO4)cc(OC)c1OC	3%	0.023µM*	0.021µM*	-16%	63
CC1=C2[C@@H]3OC(=O)[C@@H](C)[C@@H]3CC[C@]2(C)C=CC1=O	0%[16.9 µM]	2%	18%	2%[17 µM]	.
COc1ccc(C[C@H]2c3cc(OC)c(OC)cc3CCN2C)cc1OC	-25%[16.9 µM]	.	.	-4%[17 µM]	.
CCCCC1(CCCC)C(=O)NC(=Nc2cccc(C)c2)NC1=O	-3%	2%	21%	-8%	-56*
O=C(Nc1ccccc1)N1CC[C@@]2(CCCNC2)C1	-34%	.	.	6%	.
CN(C)C(=O)Nc1ccc(Cl)cc1	-1%	.	.	19%	.
C[C@]12CC[C@H](O)CC1=CCC1C2CC[C@]2(C)C(=O)[C@H](Br)CC12 (some centres undefined)	.	17%	?	.	-106*
Cc1nn(C)cc1/C=C1/CC2C3CC=C4CC(O)CCC4(C)C3CCC2(C)C1=O (centres undefined)	.	-16%	?	.	31
CC(O)CCl (centres undefined)	2%	.	.	-7%	.
CCOc1cc2c(cc1OCC)-n1cccc1C(c1cccc(OCC)c1O)NC2 (centres undefined)	10%	1%	18µM*	-1%	-19
CCCCCCCCCCCCCCCC[n+]1ccccc1	?	5%	?	16µM*	-92*!
COc1cc(/C=C(/C)[N+](=O)[O-])ccc1OCc1ccccc1Cl	4µM*	3.3µM*	3.7µM*	?	-99*
CNCC/C=C\c1cccnc1	5%	.	.	2%	.
COC[C@]12CN(C=O)C3C4C(OC)C1[C@@]3(C1CC3(O)C(OC)C(O)C4(OC(C)=O)C1C3OC(=O)c1ccccc1)[C@@H](OC)CC2O (some centres undefined)	1%	.	.	11%	.
CCn1c(=N)n(Cc2ccccc2F)c2ccccc21	-16%	0%	1%	1%	?
CC(=O)OC1CC(OC2C(O)CC(OC3C(O)CC(OC4CCC5(C)C(CCC6C5CCC5(C)C(C7=CC(=O)OC7)CCC65O)C4)OC3C)OC2C)OC(C)C1OC1OC(CO)C(O)C(O)C1O (centres undefined)	.	0.92µM*	15%	.	-71*
CC(C)N1C(=O)/C(=C/C=C/c2ccco2)C(=O)N(Cc2ccco2)C1=O	?	?	9.2µM*	?	-106*
C[C@@]12CC[C@H]3[C@@H](CC[C@@H]4C[C@H]5S[C@H]5C[C@]43C)[C@H]1CC[C@H]2O	0%[2.98 µM]	-1%[20.6 µM]	10%[20.6 µM]	-11%[17 µM]	.
Cc1cccc(-n2c(/C=C/c3ccccn3)nc3ccccc3c2=O)c1	.	?	?	.	-52*
SMILES	RORg inh	SW480 rerep	MCF10A rerep	Gal4-VP16 FLuc	IL-1B inflam inh
O=C(C[N+]12CCC(CC1)C(C(O)(c1ccccc1)c1ccccc1)C2)c1ccc(Br)cc1 (centres undefined)	38%	-11%	24%	-6%	-59*
NC(Cc1ccc(Cl)cc1)c1csc(Nc2ccccn2)n1 (centres undefined)	.	.	.	.	-66*
OCC(Br)(Br)Br	-5%	.	.	-6%	.
Clc1ccc(CNCCc2ccc3c(c2)OCO3)cc1	-19%	-1%	?	2%	-84*
CC(=O)OC1C(O)C(C)OC(OC2C(OC(=O)C3CCC4C(C3)OC3(CC(OC(=O)/C=C/c5ccccc5)C(C)CO3)C43CO3)OC(C)C(O)C2OC(C)=O)C1O (centres undefined)	.	0.21µM*	?	.	-98*
Cc1ccc(Cn2cc(C=O)c(-c3ccc(C)cc3)n2)cc1	?	10%	?	29%	-58*
COc1ccc(Cn2c(O)c(/C=N/NC(=O)c3ccccc3O)c(=O)[nH]c2=O)cc1	?	-3%	4.6µM*	?	-23
ClCCN(CCCl)c1ccc(C2=NCCc3ccccc32)cc1	.	6%	?	.	-78*
C[C@]12CC[C@@H]3c4ccc(O)cc4C(=O)C[C@H]3[C@@H]1CC[C@@H]2O	-19%	-38%	-6%	10%	-24
c1cc(CN2CCC3(CCNCC3)CC2)ccn1	-19%	.	.	-11%	.
C[C@@]12CCC3C(CCC4=CC(=O)CC[C@]43C)C1CCC2O (some centres undefined)	10%	.	.	-7%	.
COc1ccc(CNC(=O)c2ccc(C(C)C)cc2)cc1	42%	?	1%	-12%	-24
Cc1cc(C(=O)Cn2nnc(-c3ccc(Cl)cc3)n2)c(C)n1-c1ccccc1	?	-1%	?	22µM*	?
COC(=O)C1=Nc2ccccc2/C1=C\c1c(O)n(-c2ccc(Br)cc2)c(=O)[nH]c1=O	?	-3%	?	?	?
CC(=O)CC(c1ccccc1)c1c(O)c2ccc(O)cc2oc1=O (centres undefined)	-12%	.	.	-7%	.
Cc1ccc(-c2cc(-c3ccccc3)cc(-c3ccccc3)[n+]2-c2ccccc2C(=O)O)cc1	.	-31%[9.22 µM]	-3%	.	-2
COc1cccc(C(=O)C2CCCN(Cc3ccon3)C2)c1 (centres undefined)	-7%	-3%	-4%	-24%	17
COc1ccc(CNCCc2c[nH]c3ccccc23)c(OC)c1C	2%	?	?	6%	.
COc1ccc(-c2nc3ccccc3c(=O)o2)cc1	?	-6%	-3%	-22%	-3
CCC(COC(=O)c1cc(OC)c(OC)c(OC)c1)(c1ccccc1)N(C)C (centres undefined)	-3%	-6%	?	-11%	-53*!
CC(C)Oc1ccc(CNC(=O)Oc2ccccc2)cc1	30%	?	12µM*	30%	0
O=C(N/N=C/c1c(O)n(Cc2ccc(F)cc2)c(=O)[nH]c1=O)c1ccccc1O	?	?	?	?	35
COP(=O)(OC)OC=C(Cl)Cl	-14%	13µM*	12µM*	-25%	.
